# Results as given in PubChem BioAssay AID493084 (National Center for Advancing Translational Sciences (NCATS), 2011).
# About 650 (0.18%) of roughly 360,000 compounds were called active. This is one part of a sample in which actives are shown more often than they occur. Values without a mark were called inactive. Rule as the data show it: active = activation above about 30%; inactive = the rest.
# Target: Thyrotropin-releasing hormone receptor (Homo sapiens) (UniProt P34981)
# Test: qHTS for Small Molecule Agonists and Allosteric Enhancers of Human TRH Receptor: Primary Screen for Agonists. Also: 0% is about no effect.
# Conditions: TRHR cells, calcium flux fluo-8, FDSS agonist mode; at 2 µM; active compounds read high
# Source text: NIH Chemical Genomics Center [NCGC] NIH Molecular Libraries Probe Centers Network [MLPCN] MLPCN Grant: MH089816-01 Assay Submitter (PI): Marvin Gershengorn This project aims to identify small drug-like molecules that activate (agonists) the thyrotropin releasing hormone (TRH) receptor (TRHR) or enhance its TRH-stimulated activity (allosteric enhancers). TRHR, a drug-accessible cell surface receptor expressed in specific brain regions, and its ligand TRH have been implicated in several central nervous system disorders, including depression and anxiety. Small molecule TRHR agonists or allosteric enhancers that are metabolically stable and able to cross the blood-brain barrier might serve as probes to elucidate the roles of brain TRH receptors in animal models, and might be valuable as lead compounds for the development of drugs to treat patients with central nervous system disorders. Upon TRHR-Gq activation in TRHR cells, intracellular calcium is released from stores in the endoplasmic reticulum. […] This primary screen measures compound-induced activation of calcium release.
# For the HTS assay freshly prepared cells are plated at a density of 2000/well in 3 ul of complete DMEM medium containing 10% serum in 1536-well plates and cultured over night at 37 C in a humidified incubator with 5% CO2. The next day, 2 ul of a no wash calcium dye (ABD Bioquest) was added to the cells and plates were incubated at room temperature for 1 hour. For the assay, assay plates were loaded into the FDSS kinetic plate reader. A 10 cycle (1 second/cycle) baseline measurement is taken and then the FDSS online 1536 pintool delivers 23 nl of compound library (as well as TRH controls) to the plate. The plate is measured for kinetically at 1 cycle/sec for 180 seconds and is considered to be the agonist portion of the assay (eg, compounds which activate a positive calcium response during this portion are flagged as potential agonists). Following the 180 second read, 1 ul of either an EC20 (positive modulation assay) is delivered by an onboard pipette head. Measurements are taken kinetically for an additional 180 seconds. TRHR FDSS Screening Protocol 1. Reagent, 3 uL 2000 cells/well 1536 TC treated Black plate in media containing 10% FCS 2. Time, 18 hours, 33.5C 5% CO2 (cells grown at 37C) 3. Reagent, 2 uL ABD fluo-8 Ca dye 4. Time, 30 min-1.5hrs hours, Room temp (6 plates/batch) 5. Detector, EX 480/EM 530C, FDSS 10 cycles baseline (1sec/cycle) 6. Compound, 23 nL of stock solution from library 7. Detector, EX 480/EM 530C, FDSS […] (1sec/cycle) Agonist mode 8. Compound, 1 ul EC20 of TRH made up in HEPES HBSS, 10 nM final 9. Detector, EX 480/EM 530C, FDSS 100 cycles (1sec/cycle) Potentiator mode
# Sequence of Thyrotropin-releasing hormone receptor (Homo sapiens) (P34981 whole entry, looked up): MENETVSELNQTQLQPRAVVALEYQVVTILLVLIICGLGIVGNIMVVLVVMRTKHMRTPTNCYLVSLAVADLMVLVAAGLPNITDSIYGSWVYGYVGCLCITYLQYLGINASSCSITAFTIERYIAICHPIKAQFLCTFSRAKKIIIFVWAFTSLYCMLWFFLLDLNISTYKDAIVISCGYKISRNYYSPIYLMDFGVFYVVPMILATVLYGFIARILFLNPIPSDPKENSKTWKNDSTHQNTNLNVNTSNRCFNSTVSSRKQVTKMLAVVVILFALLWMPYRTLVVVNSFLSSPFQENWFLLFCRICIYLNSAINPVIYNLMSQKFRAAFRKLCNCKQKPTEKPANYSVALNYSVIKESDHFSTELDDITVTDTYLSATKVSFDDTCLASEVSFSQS
row,SMILES,activation
1,COc1cccc(NC(=O)Nc2ccc3c(c2)N(C)C(=O)c2ccccc2S3)c1,-0.213%
2,Cc1noc(C)c1-c1ccc2ncnc(NCc3ccc(F)c(F)c3)c2c1,21.5%
3,CN(C)c1ccc(C(=O)NCC(=O)OC(C(=O)Nc2cc(C(F)(F)F)ccc2Cl)c2ccccc2)cc1 (stereo unspecified),0.138%
4,CCc1ccccc1NC(=O)/C(=C/c1ccccc1)c1ccccc1,56.2% (active)
5,CCc1ccccc1NC(=S)Nc1cc(OC)c(NC(=O)C(C)C)cc1OC,0.112%
6,COc1cc(C(=O)NCCS(=O)(=O)N2CCN(c3ccccc3)CC2)cc(OC)c1OC,0.101%
7,CCOc1cccc2c1N[C@@H](c1ccc(C(=O)O)cc1)[C@H]1CC=C[C@@H]21,0.0412%
8,O=C(O)CCC(=O)Nc1ccc(N2CCOCC2)cc1,0.0804%
9,CCOC(=O)c1cc2cc(C)ccc2[nH]1,0.835%
10,CCOC(=O)C1CCN(C(c2ccc(F)cc2)c2sc3nc(-c4ccco4)nn3c2O)CC1 (stereo unspecified),0.0847%
11,Cc1cccc(C)c1-n1ncc(C(=O)NCCCN2CCCCC2)c1C1CCN(C(=O)OC(C)(C)C)CC1,0.838%
12,COc1ccc(CCNC(=O)CCCCn2c(=O)c3ccccc3n(Cc3ccccc3)c2=O)cc1OC,-0.65%
13,Cn1c(=O)[nH]c(=O)c2c1[nH]c(=S)n2Cc1ccccc1,0.0169%
14,NC(=O)c1ccc(NC(=O)COC(=O)C(Cc2ccccc2)NC(=O)c2ccccc2)cc1 (stereo unspecified),-0.12%
15,CCOc1ccccc1NC(=O)Cn1c(=O)n(Cc2ccco2)c(=O)c2sc3ccccc3c21,-0.0246%
16,Cc1ccc(C)n1-c1nnc(N2CCC(C(=O)NCc3ccc(F)cc3)CC2)s1,-0.123%
17,O=C(NCCCO)C(=O)Nc1c2c(nn1-c1ccc(F)cc1)CSC2,-1.01%
18,O=C(Nc1ccc(OC(F)(F)F)cc1)c1cc2c(=O)n3ccccc3nc2s1,0.583%
19,COC(=O)c1ccccc1NC(=O)c1ccc(C#N)cc1,0.34%
20,CCc1nnc(NC(=O)[C@@H](NC(=O)c2cccc(C)c2)C(C)C)s1,47.4% (active)
21,Cc1cccc(CC(=O)N2CC(=O)Nc3ccc(F)cc3C2c2ccccc2)c1 (stereo unspecified),-0.138%

row,SMILES,activation
1,COc1ccc(CCNC(=O)Cn2c(=O)cc(C(F)(F)F)c3c(C)nn(C)c32)c(OC)c1,-0.214%
2,COc1ccc(C(=O)Nc2nonc2-c2ccc(OC)c(OC)c2)cc1Cl,-1.06%
3,CCOC(=O)c1cc2c(=O)n3ccccc3nc2n(CCCOC)c1=NC(=O)C(C)Oc1ccccc1 (stereo unspecified),0.485%
4,NC(=O)c1ccc(NC(=O)COC(=O)c2c3c(nc4ccccc24)/C(=C\c2ccc4c(c2)OCO4)CCC3)cc1,50.8% (active)
5,CCC(CC)c1nn2cc(-c3ccccc3)nc2s1,6.57%
6,N#Cc1nc(/C=C/c2ccc(F)cc2)oc1NC1CCCCC1,0.903%
7,CCOc1cc(C2C(C(=O)OC)=C(C)NC3=C2C(=O)c2ccccc23)ccc1O (stereo unspecified),0.256%
8,COc1ccc(-c2onc(C)c2C)cc1S(=O)(=O)NCC1CCN(Cc2cccc(F)c2)CC1,-0.0549%
9,Cc1ccc(Cn2ncc3c4sc(C)cc4n(C)c3c2=O)c(C)c1,0.195%
10,CC1(C(=O)NCCc2c[nH]c3ccccc23)C=CC2(CCCCC2)N1C(=O)c1ccccc1 (stereo unspecified),0.212%
11,CN(c1ccccc1)c1ccc(/C=c2\s/c(=C(/C#N)C(=O)C(C)(C)C)n(Cc3ccco3)c2=O)cc1,40.8% (active)
12,Cc1ccc(S(=O)(=O)N2CCc3cc(C(=O)Nc4ccc(Cl)cc4C)ccc32)cc1,0.483%
13,Cc1ccc(-n2nc(C)c3c(C)cc(=O)n(CC(=O)Nc4ccc(C(C)C)cc4)c32)cc1,-0.803%
14,Cc1cc(S(=O)(=O)c2cc3ccc(O)c(C)c3oc2=O)ccc1F,44.2% (active)
15,O=C(CNC(=O)c1ccc(Cl)c(C(F)(F)F)c1)OC(C(=O)Nc1cc(C(F)(F)F)ccc1Cl)c1ccccc1 (stereo unspecified),1.33%
16,CC1=CC2=NC(=O)/C(=C/c3coc4ccccc4c3=O)C(=N)N2O1,111% (active)
17,COc1ccccc1-n1c(-c2ccc(C)cc2)cn2c3c(=O)n(C)c(=O)n(C)c3nc12,0.636%
18,Cn1c(=O)c2c(nc(SCC(=O)Nc3ccc(F)cc3)n2Cc2ccccc2)n(C)c1=O,-1.27%
19,CC(=O)c1ccc(NC(=O)CSc2nc(-c3ccccc3F)nc3c2c(=O)n(C)c(=O)n3C)cc1,0.407%
20,COc1ccccc1N1CCN(S(=O)(=O)CCNC(=O)COc2ccc(F)cc2)CC1,-0.566%
21,CN(Cc1ccccc1)C(=O)c1cn(C)c2ccc(S(=O)(=O)N3CCCCC3)cc2c1=O,0.115%

row,SMILES,activation
1,Cc1c(NC(=O)C(C)(C)C)cccc1-c1nc2ccccc2s1,1.53%
2,Nc1ccc2nc3c(=O)[nH]c(=S)[nH]c3nc2c1,35.9% (active)
3,O=C(O)c1ccc(CSc2nc3cccnc3n2Cc2cccc(F)c2)cc1,-0.0878%
4,CN1C(=O)c2cccc3c(N)ccc(c23)C1=O,152% (active)
5,CCOc1cc(/C=C(\C#N)c2nc(-c3cccs3)c(NC(C)=O)s2)ccc1O,37.3% (active)
6,CCN(CC)c1ccc2oc(=O)c(C)nc2c1,100% (active)
7,Cc1cccc(C(C)C)c1NC(=O)C(NS(=O)(=O)c1cccc2nsnc12)c1ccccc1 (stereo unspecified),-0.333%
8,Cc1cc(C)cc(NC(=O)CSc2nc3nccnc3c(=O)n2CCc2c[nH]c3ccccc23)c1,0.728%
9,Cn1nnnc1Sc1ncnc2scc(-c3ccccc3[N+](=O)[O-])c12,-0.547%
10,Cc1c(C)n(Cc2ccc(Cl)cc2)c2ccc(C(=O)NCCc3ccc(S(N)(=O)=O)cc3)cc12,0.277%
11,CCCN(CCC)C(=O)C1CCCN(c2ncnc3c2nc2n3CCCCC2)C1 (stereo unspecified),-0.956%
12,Cc1ccc(S(=O)(=O)N2CCCc3cc(NS(=O)(=O)c4cc(C)ccc4C)ccc32)cc1,-0.123%
13,Cc1ccccc1CNC(=O)C1CCCN(S(=O)(=O)N(C)c2ccc(F)cc2)C1 (stereo unspecified),-0.334%
14,CCOc1cc(/C=C(/C#N)c2ccc(Cl)cc2)cc(Cl)c1OCC(=O)O,-0.184%
15,Cc1ccc2nc(/C(C#N)=C/c3ccccc3F)[nH]c2c1,1.62%
16,Cc1ccccc1C(=O)Nc1sc2c(c1C(=O)N1CCC(C)CC1)CCCC2,-0.34%
17,COc1cccc(C(=O)NC2CCN(C#N)CC2)c1,0.979%
18,COc1cc(Cl)c(NC(=O)CC(C)S(=O)(=O)c2cc3c(cc2C)NC(=O)CO3)c(OC)c1 (stereo unspecified),-0.196%
19,O=C(NCc1ccc(Cl)cc1)c1ccc2c(c1)nnn2C1CCCC1,-0.129%
20,N#Cc1nc(Nc2cccc(Cl)c2)nc(NC2CCCC2)n1,-2.51%
21,COc1cccc(CNC(=O)Cc2csc3nc(-c4ccccc4)cn23)c1,-0.21%

row,SMILES,activation
1,Cc1ccc2nc(/C(C#N)=C/c3ccc(-c4ccc(C(=O)OC(C)C)cc4)o3)[nH]c2c1,69.6% (active)
2,Cc1cc2nc3c(=O)n(Cc4ccccc4)c(=O)[nH]c3nc2cc1N,134% (active)
3,COc1ccc(-c2cc(C(=O)NCc3cc(OC)c(OC)c(OC)c3)[nH]n2)cc1,-0.734%
4,COc1ccc(-c2nc(Cn3c(=O)cc(C)c4c(C)nn(-c5ccccc5)c43)c(C)o2)cc1OC,-0.897%
5,CCc1ccc(-n2nnc(-c3nc(-c4ccccc4)no3)c2C)cc1,0.119%
6,Cc1ccc(C)c(N2CCN(C(=O)Cc3c(C(=O)O)c(C)cn3C)CC2)c1,-0.0012%
7,COc1cccc(C(=O)NC(=O)Nc2nc(C)cc(C(F)(F)F)n2)c1,1.04%
8,COc1cc(/C=C2/SC(=S)N(Cc3ccccc3)C2=O)cc(OC)c1O,33.6% (active)
9,N#CN1CCC(NC(=O)c2ccc(F)cc2)CC1,1.13%
10,Cc1nc2ccn(Cc3cccnc3)c(=O)c2cc1C(=O)N1CCN(c2ccccc2F)CC1,-0.337%
11,COc1ccc(N2CCN(C3=NS(=O)(=O)C(c4cccc(Br)c4)=C3C)CC2)cc1,-0.301%
12,Nc1c(C(=O)c2cccs2)sc2nsc(SCCN3CCCCC3)c12,99.5% (active)
13,O=S(=O)(c1ccc2c(c1)OCCO2)N1CCN(S(=O)(=O)c2cc(F)ccc2F)CC1,-0.372%
14,Cc1ccccc1Cn1nc(C)c(NC(=O)c2cc(-c3ccc(F)cc3)on2)c1C,-0.526%
15,Cc1ccc2cccc(NC(=O)C(C)Oc3ccc(C)c(C)c3)c2n1 (stereo unspecified),0.214%
16,CCOc1cc(/C=C(\C#N)C(=O)Nc2ccccc2C)ccc1OCc1cc(=O)n2nc(CC)sc2n1,-1.33%
17,COc1cc(OC)c(OC)cc1/C=C/c1nc2cc3ccccc3cc2c(=O)n1-c1ccc(F)c(Cl)c1,0.234%
18,CCOC(=O)c1c(S(=O)(=O)N2CCCC(C(=O)NCc3ccc(F)cc3)C2)c(C)n(CC)c1C (stereo unspecified),-0.483%
